Measurements taken from PubChem BioAssay (Tox21).
Inconclusive results are not listed. Active and inactive are the calls of the source. Unless noted, the call rests on the fitted dose curve.

Assays:
[1] = Nuclear factor erythroid 2-related factor 2/antioxidant responsive element (Nrf2/ARE) small molecule agonists: qHTS cell viability counter screen in human keratinocytes (AID 1919968; active means well fitted curve in the direction sought with a large enough effect in the repeat runs; an effect the other way counts as inactive or inconclusive; further: nearly all actives have a fitted effect of over 55% in size; further: potency means the concentration at half of the fitted maximal effect)
How it was run: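 KeratinoSens HaCaT cells, 1,500/well, preincubated 5 h, then exposed to compounds in DMSO for 23 h at 37 C/5% CO2. Viability read as CellTiter-Fluor fluorescence after 1 h, in the same wells as the ARE-luciferase read.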

[2] = Nuclear factor erythroid 2-related factor 2/antioxidant responsive element (Nrf2/ARE) small molecule agonists: luciferase reporter gene qHTS assay in human keratinocytes (AID 1919969); further: nearly all actives have a fitted effect of over 35% in size
[3] = target: Gonadotropin-releasing hormone receptor (Homo sapiens) (UniProt P30968); assay: Human gonadotropin-releasing hormone receptor (GnRHR) small molecule agonists, calcium flux assay in GnRHR-HEK293 cells (AID 1920063); further: nearly all actives have a fitted effect of over 35% in size
Chain of Gonadotropin-releasing hormone receptor (Homo sapiens) (P30968 whole entry, looked up): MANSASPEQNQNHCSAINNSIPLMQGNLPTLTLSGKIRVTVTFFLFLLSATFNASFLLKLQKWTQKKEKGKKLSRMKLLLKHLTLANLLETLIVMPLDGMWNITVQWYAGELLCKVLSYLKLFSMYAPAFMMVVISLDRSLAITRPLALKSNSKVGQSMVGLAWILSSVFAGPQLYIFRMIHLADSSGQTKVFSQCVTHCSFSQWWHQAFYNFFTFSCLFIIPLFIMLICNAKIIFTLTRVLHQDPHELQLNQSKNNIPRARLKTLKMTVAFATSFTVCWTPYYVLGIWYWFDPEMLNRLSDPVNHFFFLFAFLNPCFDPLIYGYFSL
How it was run: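 HEK293 cells stably expressing human GnRHR were dye-loaded for 1 h at 37 C. Compound was added in agonist mode and fluorescence (Ex/Em 480/540) recorded kinetically for 3 min. Fifteen concentrations, triplicates.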

[4] = target: KiSS-1 receptor (Homo sapiens) (UniProt Q969F8); assay: Human kisspeptin (KISS1R) small molecule agonists, calcium flux assay in KISS1R-HEK293 cells (AID 1920064; active means well fitted curve in the direction sought with a large enough effect in the repeat runs; an effect the other way counts as inactive or inconclusive)
Chain of KiSS-1 receptor (Homo sapiens) (Q969F8 whole entry, looked up): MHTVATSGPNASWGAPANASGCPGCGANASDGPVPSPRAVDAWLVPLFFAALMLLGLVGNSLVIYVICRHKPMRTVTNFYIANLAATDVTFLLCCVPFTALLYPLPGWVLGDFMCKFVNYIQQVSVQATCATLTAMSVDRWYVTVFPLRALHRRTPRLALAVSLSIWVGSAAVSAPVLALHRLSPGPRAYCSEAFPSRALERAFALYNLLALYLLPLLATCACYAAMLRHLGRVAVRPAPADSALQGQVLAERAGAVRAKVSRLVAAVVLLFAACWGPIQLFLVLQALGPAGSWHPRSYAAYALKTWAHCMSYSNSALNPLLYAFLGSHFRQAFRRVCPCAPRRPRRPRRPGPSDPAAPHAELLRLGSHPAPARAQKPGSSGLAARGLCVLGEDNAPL
How it was run: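 HEK293 cells stably expressing human KISS1R were loaded with calcium dye for 1 h at 37 C, then given compound; fluorescence (Ex/Em 480/540) was read kinetically for 3 min. Fifteen concentrations, triplicate.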

[5] = G protein-coupled receptor (GPCR) small molecule agonists, calcium flux assay: HEK293 wild type cell line counter screen (AID 1920065)
How it was run: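 Wild-type HEK293 cells plated 18 h, loaded with calcium dye 1 h at 37 C, then compounds added in agonist mode (ATP as positive control). Kinetic fluorescence Ex/Em 480/540 recorded 3 min at 1 sec intervals; 15 concentrations, triplicate.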

[6] = p53 small molecule agonists, cell-based qHTS assay with rat liver microsomes: qHTS cell viability counter screen (AID 1963580); further: nearly all actives have a fitted effect of over 45% in size
How it was run: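 Viability is assessed in parallel with the p53 reporter read: HCT-116 p53RE-bla cells receive compounds plus rat microsomes and NADPH (0.5 mg/mL final apiece), incubate 16 h at 37 C, and then CellTiter-Glo luminescence is recorded.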

[7] = p53 small molecule agonists, cell-based qHTS assay: qHTS cell viability counter screen (AID 1963581); further: nearly all actives have a fitted effect of over 45% in size
How it was run: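 p53RE-bla HCT-116 cells, compounds added 5 h after plating and incubated 16 h at 37 C. Cytotoxicity measured in the same wells as intracellular ATP by CellTiter-Glo luminescence after 30 min at room temperature.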

[8] = target: 5-hydroxytryptamine receptor 2A (Homo sapiens) (UniProt P28223); assay: 5-hydroxytryptamine receptor 2A (HTR2A) small molecule antagonists, cell-based qHTS assay (AID 1963586); further: nearly all actives have a fitted effect of over 45% in size
Chain of 5-hydroxytryptamine receptor 2A (Homo sapiens) (P28223 whole entry, looked up): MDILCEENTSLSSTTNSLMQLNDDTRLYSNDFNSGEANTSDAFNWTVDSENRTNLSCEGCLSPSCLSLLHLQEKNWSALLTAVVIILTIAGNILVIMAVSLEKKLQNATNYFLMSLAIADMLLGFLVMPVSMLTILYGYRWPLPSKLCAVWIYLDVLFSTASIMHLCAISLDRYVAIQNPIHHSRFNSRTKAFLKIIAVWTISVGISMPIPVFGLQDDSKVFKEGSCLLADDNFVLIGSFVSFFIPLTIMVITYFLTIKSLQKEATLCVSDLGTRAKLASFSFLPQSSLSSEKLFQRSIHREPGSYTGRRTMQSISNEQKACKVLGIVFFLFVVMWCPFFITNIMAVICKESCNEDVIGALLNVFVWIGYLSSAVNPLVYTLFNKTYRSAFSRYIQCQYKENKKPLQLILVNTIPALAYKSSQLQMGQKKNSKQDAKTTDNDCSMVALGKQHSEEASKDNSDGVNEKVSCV
How it was run: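 Antagonist-mode intracellular calcium assay: DOI (4 nM) added after 5 min compound pre-incubation at room temperature to dye-loaded HTR2A-CHO cells. Fluorescence followed for 3 min, sampled every second.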

[9] = target: 5-hydroxytryptamine receptor 2A (Homo sapiens) (UniProt P28223); assay: 5-hydroxytryptamine receptor 2A (HTR2A) small molecule agonists, cell-based qHTS assay (AID 1963587); further: nearly all actives have a fitted effect of over 30% in size; further: potency means the concentration at half of the fitted maximal effect
How it was run: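 CHO cells stably expressing human HTR2A, plated 18 h, loaded with calcium dye 1 h at 37 C. Agonist mode: compounds added and intracellular calcium fluorescence recorded kinetically for 2 min at 1 sec intervals.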

[10] = target: Muscarinic acetylcholine receptor M1 (Homo sapiens) (UniProt P11229); assay: Cholinergic receptor muscarinic 1 (CHRM1) small molecule antagonists, cell-based qHTS assay (AID 1963588); further: nearly all actives have a fitted effect of over 40% in size
Chain of Muscarinic acetylcholine receptor M1 (Homo sapiens) (P11229 whole entry, looked up): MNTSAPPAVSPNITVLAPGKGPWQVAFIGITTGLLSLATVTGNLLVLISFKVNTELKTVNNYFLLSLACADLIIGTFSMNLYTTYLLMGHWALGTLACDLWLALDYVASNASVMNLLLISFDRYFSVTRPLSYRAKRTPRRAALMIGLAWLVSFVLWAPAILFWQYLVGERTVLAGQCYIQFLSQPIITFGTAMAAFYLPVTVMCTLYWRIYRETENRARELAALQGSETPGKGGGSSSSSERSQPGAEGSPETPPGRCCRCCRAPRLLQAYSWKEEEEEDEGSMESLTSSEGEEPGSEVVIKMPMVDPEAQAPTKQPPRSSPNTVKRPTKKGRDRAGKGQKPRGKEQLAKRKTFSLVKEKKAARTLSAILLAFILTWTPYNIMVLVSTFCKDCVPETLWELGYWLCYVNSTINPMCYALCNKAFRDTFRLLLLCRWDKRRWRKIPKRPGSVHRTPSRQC
How it was run: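 CHRM1-CHO calcium-flux assay, antagonist mode. Cells were seeded 18 h, dye-loaded 1 h at 37 C and given compound for 5 min at RT, then acetylcholine was added at 50nM. FDSS fluorescence was read 3 min; 15 concentrations, three runs.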

[11] = target: Muscarinic acetylcholine receptor M1 (Homo sapiens) (UniProt P11229); assay: Cholinergic receptor muscarinic 1 (CHRM1) small molecule agonists, cell-based qHTS assay (AID 1963589); further: nearly all actives have a fitted effect of over 35% in size; further: potency means the concentration at half of the fitted maximal effect
How it was run: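 CHO cells stably expressing human CHRM1 were loaded with calcium dye for 1 h at 37 C, then compound was added in agonist mode. Intracellular calcium fluorescence was followed kinetically at 1 s intervals. Fifteen concentrations were tested in three independent runs.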

[12] = target: Beta-2 adrenergic receptor (Homo sapiens) (UniProt P07550); assay: Adrenergic beta2 receptor (ADRB2) small molecule antagonists, cell-based qHTS assay (AID 1963592); further: series mostly up to about 92 µM; nearly all actives have a fitted effect of over 50% in size
Chain of Beta-2 adrenergic receptor (Homo sapiens) (P07550 whole entry, looked up): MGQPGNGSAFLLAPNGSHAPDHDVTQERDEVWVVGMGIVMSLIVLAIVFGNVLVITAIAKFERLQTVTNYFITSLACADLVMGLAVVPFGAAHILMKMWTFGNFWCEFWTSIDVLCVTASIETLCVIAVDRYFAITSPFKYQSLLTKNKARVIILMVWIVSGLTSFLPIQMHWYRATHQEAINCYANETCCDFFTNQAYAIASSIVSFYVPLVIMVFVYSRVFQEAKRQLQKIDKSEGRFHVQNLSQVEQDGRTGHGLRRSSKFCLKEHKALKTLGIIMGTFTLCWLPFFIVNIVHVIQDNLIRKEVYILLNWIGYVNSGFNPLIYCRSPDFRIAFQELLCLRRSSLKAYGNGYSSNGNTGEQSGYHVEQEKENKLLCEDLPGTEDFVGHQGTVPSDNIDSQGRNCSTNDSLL
How it was run: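 Cells (CHO, stable ADRB2 overexpression) incubated 18-20hr at 37C; compounds added from DMSO; agonist mix (1nM isoproterenol, 100uM IBMX, 25uM Ro-20-1724) added; 0.5hr RT; d2-cAMP and anti-cAMP-cryptate added; 1hr RT; 665/615 nm read.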

[13] = target: D(2) dopamine receptor (Homo sapiens) (UniProt P14416); assay: Dopamine D2 receptor (DRD2) small molecule agonists, cell-based qHTS assay (AID 1963594); further: nearly all actives have a fitted effect of over 35% in size
Chain of D(2) dopamine receptor (Homo sapiens) (P14416 whole entry, looked up): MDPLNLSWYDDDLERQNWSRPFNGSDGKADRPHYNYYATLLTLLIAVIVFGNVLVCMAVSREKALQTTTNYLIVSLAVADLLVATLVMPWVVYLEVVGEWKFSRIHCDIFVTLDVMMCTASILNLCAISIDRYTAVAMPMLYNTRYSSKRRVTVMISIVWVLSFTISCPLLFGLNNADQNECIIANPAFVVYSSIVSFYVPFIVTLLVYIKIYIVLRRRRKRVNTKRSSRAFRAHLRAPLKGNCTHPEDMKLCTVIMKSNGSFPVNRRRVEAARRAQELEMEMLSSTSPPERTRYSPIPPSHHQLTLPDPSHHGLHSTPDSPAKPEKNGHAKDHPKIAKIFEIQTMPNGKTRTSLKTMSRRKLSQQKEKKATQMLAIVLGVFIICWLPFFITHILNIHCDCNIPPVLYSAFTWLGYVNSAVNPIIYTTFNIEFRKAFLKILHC
How it was run: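 HEK293 cells stably expressing human DRD2, pre-treated with PDE inhibitor Ro20-1724 (0.1 mM final) and compound 10 min at room temperature, then stimulated with NKH477 (200nM […]) for 30 min. cAMP read by HTRF (665/620 nm).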

[14] = target: D(2) dopamine receptor (Homo sapiens) (UniProt P14416); assay: Dopamine D2 receptor (DRD2) small molecule antagonists, cell-based qHTS assay (AID 1963595; active means well fitted inhibition curve with a large enough effect in the signal ratio in the repeat runs, with a control signal flat; the % refers to the signal ratio; further: potency means the concentration at half of the fitted maximal effect)
How it was run: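 Human DRD2 antagonist qHTS measuring cAMP by HTRF. The cells are exposed to compound for 10 min, then to NKH477 (200 nM) and quinpirole (12 nM) for 30 min at RT, with Ro20-1724 (0.1 mM) present throughout.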

[15] = cAMP Responsive Elements (CRE) small molecule agonists, cell-based qHTS assay (AID 1963590)
How it was run: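 CRE-bla HEK 293T cells, 2,000/well in DMEM with 10% dialyzed FBS and 25 mM HEPES, pre-incubated 18 h at 37 C, then exposed to compound 3 h at 37 C. Beta-lactamase reporter read with LiveBLAzer B/G FRET substrate after 2 h at room temperature.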

[16] = cAMP Responsive Elements (CRE) small molecule antagonists, cell-based qHTS assay (AID 1963591; active means well fitted inhibition curve with a large enough effect in the signal ratio in the repeat runs, not every such curve was filed as active; the % refers to the signal ratio)
How it was run: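 CRE-bla HEK293T cells plated 18 h, then given compound plus NKH477 at 0.25 uM final for 3 h at 37C. Beta-lactamase reporter read with LiveBLAzer B/G FRET substrate after 2 h at room temperature.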

[17] = target: Beta-2 adrenergic receptor (Homo sapiens) (UniProt P07550); assay: Adrenergic beta2 receptor (ADRB2) small molecule agonists, cell-based qHTS assay (AID 1963593);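 further: CHO cells stably overexpressing human ADRB2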
How it was run: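 CHO cells stably over-expressing ADRB2 were plated overnight at 37C, then dosed with compounds plus a stimulation mix containing 100uM IBMX and 25uM Ro-20-1724 for 0.5hr at room temperature. cAMP was measured by HTRF competition, 1hr.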

[18] = p53 small molecule agonists, cell-based qHTS assay with human liver microsomes: qHTS cell viability counter screen (AID 1963579); further: nearly all actives have a fitted effect of over 45% in size
How it was run: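 Metabolic activation used human liver microsomes and NADPH, both 0.5 mg/mL final, over 16 hours at 37 C on p53RE-bla cells (4,000/well). Cytotoxicity measured by CellTiter-Glo luminescence, 30 min at room temperature.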

[19] = p53 small molecule agonists, cell-based qHTS assay with rat liver microsomes (AID 1963578)
How it was run: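 Metabolic activation by rat liver microsomes and NADPH, each 0.5 mg/mL final, added right after compounds to p53RE-bla reporter cells (4,000/well, plated 5 h earlier). 16 h at 37 C, then LiveBLAzer substrate for 2 h at room temperature in the dark; fluorescence read-out.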

[20] = p53 small molecule agonists, cell-based qHTS assay (AID 1963582; active means well fitted activation curve with a large enough effect in the signal ratio in the repeat runs, not every such curve was filed as active; the % refers to the signal ratio)
How it was run: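 p53RE-bla reporter cells, compounds added in DMSO after 5 h plating, incubated 16 h at 37 C. Beta-lactamase read via 2 h room-temperature LiveBLAzer B/G FRET substrate, fluorescence intensity.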

Measured: Potency

CC[C@H]1O[C@]2(CC[C@@H]1C)C[C@@H]1C[C@@H](C/C=C(\C)C[C@@H](C)/C=C/C=C3\CO[C@@H]4[C@H](O)C(C)=C[C@@H](C(=O)O1)[C@]34O)O2
active: [1] 15.2 µM | [14] 48.1 µM
not listed: [15] | [16] | [17] | [18] | [19] | [20]
inactive: all other assays above

CCCCNc1ccc(C(=O)OCCOCCOCCOCCOCCOCCOCCOCCOCCOC)cc1
not listed: [7] | [8] | [10] | [18] | [19] | [20]
inactive: all other assays above

COc1c2occc2c(OC)c2c(=O)cc(C)oc12
not listed: [7] | [16] | [18] | [19] | [20]
inactive: all other assays above

CCCCCCCCCCCCSCCOCCO
active: [11] 0.0379 µM
not listed: [5] | [19] | [20]
inactive: all other assays above

COc1ccc(/C=C/c2cc(OC)cc(=O)o2)cc1
not listed: [5] | [7] | [8] | [15] | [20]
inactive: all other assays above

CC1=C(C(=O)O)N2C(=O)[C@@H](NC(=O)[C@H](N)c3ccccc3)[C@H]2SC1
inactive: [1] | [2] | [3] | [4] | [5] | [7] | [15] | [16] | [12] | [17] | [13]

CCCCCCCCCCCCCCC[C@H](O)[C@@H](N)CO
active: [9] 7.56 µM
not listed: [5] | [12] | [13] | [16] | [17] | [19]
inactive: all other assays above

CCOc1ccc(O)cc1
not listed: [5] | [6] | [7] | [15] | [17] | [19]
inactive: all other assays above

O=Cc1ccccc1Cl
not listed: [5] | [8] | [19] | [20]
inactive: all other assays above
